According to PubChem BioAssay (Tox21):
Results filed as inconclusive are left out. Entries that show only a call come without a potency. A structure can be active in one record and inactive in another. Calls of active or inactive are those of the source. Unless noted, calls follow the shape of the dose curve; as a rule, active = well fitted curve in the direction sought with a large enough effect in the repeat runs; inconclusive = weak or mixed curves; inactive = no such curve, though single readings can be large; an effect the other way counts as inactive or inconclusive.

Assays:
[1] = qHTS assay to identify aromatase inhibitors - cell viability counter screen (AID 743084);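 also: cells stimulated with testosterone during compound exposure; nearly all actives have a fitted effect of over 55% in size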
[2] = molecular target: Aryl hydrocarbon receptor (Homo sapiens) (UniProt P35869); assay: qHTS assay to identify small molecule that activate the aryl hydrocarbon receptor (AhR) signaling pathway (AID 743085); also: nearly all actives have a fitted effect of over 15% in size; also: potency is read from the fitted curve at half-maximal effect;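 as to activation: HG2L7.5c1 human HepG2 liver cells with stably integrated DRE-driven firefly reporter; series mostly up to about 70 µM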
Outline: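 Reporter assay in engineered HepG2 line HG2L7.5c1, whose plasmid carries twenty dioxin responsive elements upstream of firefly luciferase. Treatment lasted 24 h at 37C; ONE-Glo luminescence gauged induction.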

[3] = molecular target: Peroxisome proliferator-activated receptor gamma (Homo sapiens) (UniProt P37231); assay: qHTS assay to identify small molecule agonists of the peroxisome proliferator-activated receptor gamma (PPARg) signaling pathway (AID 743094; active = well fitted activation curve with a large enough effect in the signal ratio in the repeat runs, not every such curve was filed as active; the % refers to the signal ratio)
Outline: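 Following 5 h plating at 37C, PPARg-bla HEK293H cells receive compound or DMSO for 17 h; fluorescence intensity is recorded after LiveBLAzer B/G loading for 1 h at room temperature.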

[4] = molecular target: Peroxisome proliferator-activated receptor gamma (Homo sapiens) (UniProt P37231); assay: qHTS assay to identify small molecule antagonists of the peroxisome proliferator-activated receptor gamma (PPARg) signaling pathway (AID 743191; calls by dose curve; also: series mostly up to about 63 µM; nearly all actives have a fitted effect of over 30% in size)
Outline: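 Beta-lactamase reporter under UAS control in HEK293H PPARg-bla cells; compound treatment 17 h at 37C. Read-out: fluorescence intensity after 1 h room-temperature incubation with LiveBLAzer B/G FRET substrate.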

[5] = qHTS assay to identify small molecule antagonists of the peroxisome proliferator-activated receptor gamma (PPARg) signaling pathway - cell viability counter screen (AID 743194); also: nearly all actives have a fitted effect of over 55% in size
Outline: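 Viability was measured as CellTiter-Glo luminescence in GeneBLAzer PPARg UAS-bla HEK293H cells. These cells had been exposed 17 h at 37 C to compounds together with rosiglitazone at 50 nM final, with the beta-lactamase readout taken in the same wells.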

[6] = qHTS assay for small molecule agonists of the antioxidant response element (ARE) signaling pathway (AID 743202; active = well fitted activation curve with a large enough effect in the signal ratio in the repeat runs, not every such curve was filed as active; the % refers to the signal ratio; also: potency is read from the fitted curve at half-maximal effect)
Outline: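 An ARE-responsive beta-lactamase gene stably integrated in HepG2 cells serves as reporter. After 5 h plating and 16 h compound incubation at 37 C, fluorescence of the B/G FRET substrate was measured.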

[7] = qHTS assay for small molecule agonists of the antioxidant response element (ARE) signaling pathway - cell viability counter screen (AID 743203; calls by dose curve; also: nearly all actives have a fitted effect of over 55% in size)
Outline: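 Compounds in DMSO were pinned onto ARE-bla HepG2 cells plated 5 hrs earlier at 2,000 cells/well. Sixteen hours later at 37C/5% CO2, CellTiter-Glo was added and luminescence measured after 30 min at room temperature.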

[8] = qHTS assay for small molecule activators of the heat shock response signaling pathway - cell viability counter screen (AID 743209); also: nearly all actives have a fitted effect of over 50% in size
Outline: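 Counter screen for cytotoxicity in HeLa HSE-bla reporter cells. Treatment was 5 h at 37 C; viability was detected by luminescent ATP assay (CellTiter-Glo) in the same wells as the beta-lactamase read.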

[9] = qHTS assay for small molecule activators of the heat shock response signaling pathway (AID 743210; active = well fitted activation curve with a large enough effect in the signal ratio in the repeat runs, with a control signal flat, not every such curve was filed as active; the % refers to the signal ratio;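 also: HeLa cells with beta-lactamase reporter driven by heat shock elements; series mostly up to about 63 µM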)
Outline: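 In HSE-bla HeLa cells, 5 h compound incubation (37 C) precedes addition of LiveBLAzer B/G substrate; after 2.5 h at room temperature, fluorescence intensity indicates reporter induction.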

[10] = qHTS assay to identify small molecule that activate the aryl hydrocarbon receptor (AhR) signaling pathway - cell viability counter screen (AID 743086);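 also: HepG2 liver cells carrying the AhR DRE luciferase reporter; series mostly up to about 70 µM; nearly all actives have a fitted effect of over 45% in size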
Outline: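 Cytotoxicity counter screen: CellTiter-Fluor signal (30 min, 37 C) in 4000 HepG2 cells/well carrying the DRE-luciferase reporter, following 24 h compound exposure at 37 C.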

Peroxisome proliferator-activated receptor gamma (Homo sapiens), sequence (P37231 whole entry, looked up): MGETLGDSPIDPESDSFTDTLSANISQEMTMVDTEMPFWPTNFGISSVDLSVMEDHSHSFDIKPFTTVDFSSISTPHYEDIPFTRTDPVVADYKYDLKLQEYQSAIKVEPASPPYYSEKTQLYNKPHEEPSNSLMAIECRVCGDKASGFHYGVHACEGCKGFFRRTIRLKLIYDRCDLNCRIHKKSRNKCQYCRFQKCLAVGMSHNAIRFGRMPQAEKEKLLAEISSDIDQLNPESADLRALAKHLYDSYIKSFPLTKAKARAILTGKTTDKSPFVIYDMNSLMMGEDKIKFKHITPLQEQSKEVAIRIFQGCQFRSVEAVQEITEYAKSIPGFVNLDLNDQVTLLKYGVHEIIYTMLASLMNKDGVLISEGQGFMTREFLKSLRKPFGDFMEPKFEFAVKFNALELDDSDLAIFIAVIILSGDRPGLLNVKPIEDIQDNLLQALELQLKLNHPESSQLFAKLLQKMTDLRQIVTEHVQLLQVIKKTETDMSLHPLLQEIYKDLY
Aryl hydrocarbon receptor (Homo sapiens), sequence (P35869 whole entry, looked up): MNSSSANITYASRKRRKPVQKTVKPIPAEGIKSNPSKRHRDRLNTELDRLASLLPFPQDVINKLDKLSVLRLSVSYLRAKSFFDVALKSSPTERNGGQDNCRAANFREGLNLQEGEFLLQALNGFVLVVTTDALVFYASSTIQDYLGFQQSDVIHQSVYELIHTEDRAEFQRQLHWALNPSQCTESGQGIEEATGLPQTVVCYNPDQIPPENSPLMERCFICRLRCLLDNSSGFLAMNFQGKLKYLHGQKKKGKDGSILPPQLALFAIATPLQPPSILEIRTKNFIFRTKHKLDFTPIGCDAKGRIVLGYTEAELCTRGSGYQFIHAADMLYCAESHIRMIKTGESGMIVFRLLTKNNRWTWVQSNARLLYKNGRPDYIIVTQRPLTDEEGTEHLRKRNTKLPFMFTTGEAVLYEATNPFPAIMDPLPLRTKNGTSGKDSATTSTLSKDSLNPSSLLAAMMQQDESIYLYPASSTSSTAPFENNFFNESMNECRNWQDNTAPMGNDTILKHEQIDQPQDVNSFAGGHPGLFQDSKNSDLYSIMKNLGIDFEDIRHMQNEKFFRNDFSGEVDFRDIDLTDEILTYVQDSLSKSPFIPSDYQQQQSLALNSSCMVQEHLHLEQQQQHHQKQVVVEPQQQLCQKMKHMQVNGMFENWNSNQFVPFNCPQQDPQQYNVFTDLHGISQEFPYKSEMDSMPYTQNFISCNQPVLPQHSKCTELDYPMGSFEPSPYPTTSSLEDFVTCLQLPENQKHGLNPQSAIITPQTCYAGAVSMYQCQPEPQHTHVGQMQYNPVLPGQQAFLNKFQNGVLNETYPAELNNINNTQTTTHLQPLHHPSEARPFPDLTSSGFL

Row | Compound | Potency [1] | Potency [2] | outcome [3] | Potency [4] | outcome [5] | Potency [6] | outcome [7] | outcome [8] | outcome [9] | Potency [10]
1 | CC1(C)S[C@@H]2[C@H](N=CN3CCCCCC3)C(=O)N2[C@H]1C(=O)O | inactive | inactive | inactive | inactive | inactive | inactive | inactive | inactive | inactive | 
2 | N[C@@H](CCC(=O)N[C@@H](CS)C(=O)NCC(=O)O)C(=O)O | inactive | inactive |  |  | inactive | inactive | inactive | inactive | inactive | inactive
3 | Cc1ccccc1OCC(O)CO (stereo not given) | inactive | inactive | inactive | inactive | inactive | inactive | inactive | inactive | inactive | 
4 | CC(C)N(c1ccccc1)C(C)C | inactive | inactive | inactive | inactive |  | inactive | inactive | inactive | inactive | 
5 | C=C1CC/C=C(\C)CC[C@@H]2[C@@H]1CC2(C)C | inactive | inactive | inactive | inactive | inactive | inactive | inactive | inactive | inactive | 
6 | CC(=O)N[C@@H](CCC(=O)O)C(=O)O | inactive | inactive | inactive | inactive | inactive |  | inactive | inactive | inactive | 
7 | CC(=O)CCCCn1c(=O)c2c(ncn2C)n(C)c1=O | inactive | inactive | inactive | inactive |  | inactive | inactive | inactive | inactive | 
8 | Cc1cc2cc3c(C)cc(=O)oc3c(C)c2o1 | inactive | inactive | inactive | inactive | inactive | inactive | inactive | inactive | inactive | 
9 | CCCCOCCOC(=O)COc1nc(Cl)c(Cl)cc1Cl | inactive | inactive | inactive |  |  |  | inactive | inactive | inactive | inactive
10 | CCCCCCN | inactive | inactive |  |  | inactive | inactive | inactive | inactive |  | inactive
11 | CCCN1C[C@H](CSC)C[C@@H]2c3cccc4[nH]cc(c34)C[C@H]21 | inactive | inactive |  | inactive | inactive | inactive | inactive | inactive | inactive | inactive
12 | CCCCCCCCCC(C)=O | inactive | inactive | inactive | inactive | inactive | inactive | inactive | inactive | inactive | 
13 | O=C(O)Cc1ccc(Cl)cc1Cl | inactive | inactive | inactive | inactive | inactive | inactive | inactive | inactive | inactive | 
14 | CC1COc2ccccc2N1 (stereo not given) | inactive | 0.969 µM (active) | inactive | inactive | inactive | inactive | inactive | inactive | inactive | 
15 | CC1=C(C(=O)O)N2C(=O)[C@@H](NC(=O)[C@H](N)c3ccc(O)cc3)[C@H]2SC1 | inactive | inactive |  |  | inactive |  | inactive | inactive | inactive | inactive
16 | O=C(Nc1ccc(Cl)c(Cl)c1)C1CC1 | inactive | 29.8 µM (active) | inactive | inactive |  | 15 µM (active) | inactive | inactive | inactive | 
17 | OCCC(F)(F)C(F)(F)C(F)(F)C(F)(F)C(F)(F)C(F)(F)C(F)(F)C(F)(F)F | inactive | inactive |  |  | inactive | inactive | inactive | inactive | inactive | inactive
18 | CC(C(=O)O)c1ccc2c(c1)CC(=O)c1ccccc1S2 (stereo not given) | inactive | inactive |  |  |  | inactive | inactive | inactive | inactive | inactive
19 | Nc1ccc2cc(S(=O)(=O)O)cc(O)c2c1 | inactive | 27.1 µM (active) | inactive | inactive | inactive |  | inactive | inactive | inactive | 
20 | CCCCC(CC)COCCO (stereo not given) | inactive | inactive | inactive | inactive |  | inactive | inactive | inactive | inactive | 
21 | COc1ccc(C2CNC(=O)C2)cc1OC1CCCC1 (stereo not given) | inactive | inactive | inactive | inactive | inactive | inactive | inactive | inactive | inactive | 
22 | NCCN1CCOCC1 | inactive | inactive |  |  | inactive | inactive | inactive | inactive | inactive | inactive
23 | COc1ccc(S(=O)(=O)N2c3ccc(Cl)cc3[C@@](O)(c3ccccc3Cl)[C@H]2C(=O)N2CCC[C@@H]2C(N)=O)cc1OC | inactive | inactive |  | inactive | inactive | inactive | inactive | inactive | inactive | inactive

Row | Compound | Potency [1] | Potency [2] | outcome [3] | Potency [4] | outcome [5] | Potency [6] | outcome [7] | outcome [8] | outcome [9] | Potency [10]
24 | CC(C)(C)NC(N)=O | inactive | inactive | inactive | inactive | inactive |  | inactive | inactive | inactive | 
25 | O=C(O)Cc1cn(-c2ccccc2)nc1-c1ccc(Cl)cc1 | inactive | inactive |  |  | inactive |  | inactive | inactive | inactive | inactive
26 | O=C(OCC1(COC(=O)c2cccnc2)CCCC(COC(=O)c2cccnc2)(COC(=O)c2cccnc2)C1O)c1cccnc1 | inactive | inactive | inactive |  |  | inactive | inactive | inactive | inactive | inactive
27 | CO[C@@H]1[C@@H](OC(N)=O)[C@@H](O)[C@H](Oc2ccc3c(O)c(NC(=O)c4ccc(O)c(CC=C(C)C)c4)c(=O)oc3c2C)OC1(C)C | inactive | inactive |  |  |  | inactive | inactive | inactive | inactive | inactive
28 | CCCC/C=C/C=C\C=O | inactive | inactive | inactive |  |  |  | inactive | inactive |  | inactive
29 | CCCCNc1ccc(C(=O)OCCN(C)C)cc1 | inactive | inactive |  |  | inactive |  | inactive | inactive | inactive | inactive
30 | Cc1cc(NC(=O)C2=C(O)c3ccccc3S(=O)(=O)N2C)no1 | inactive | inactive | inactive |  | inactive | inactive | inactive | inactive | inactive | 
31 | Oc1cn2c(n1)Nc1ccc(Cl)c(Cl)c1C2 | inactive | 23.7 µM (active) and inactive | inactive |  | inactive |  | inactive | inactive |  | 
32 | O=C(CCNNC(=O)c1ccncc1)NCc1ccccc1 | inactive |  |  |  | inactive | inactive | inactive | inactive | inactive | inactive
33 | COc1ccc(Br)c(C)c1 | inactive | inactive | inactive |  | inactive | inactive | inactive | inactive | inactive | 
34 | COc1cc2c(cc1OC)[C@@H]1CC(=O)[C@@H](CC(C)C)CN1CC2 | inactive |  | inactive | inactive | inactive | inactive | inactive | inactive | inactive | inactive
35 | O=C(/N=N/C(=O)OCc1ccccc1)OCc1ccccc1 | inactive |  | inactive |  | inactive | inactive | inactive | inactive |  | inactive
36 | BrCCCCCBr | inactive | inactive | inactive |  | inactive | inactive | inactive | inactive | inactive | 
37 | Cc1ccc(S(=O)(=O)O)c(C)c1 | inactive |  | inactive | inactive | inactive | inactive | inactive | inactive | inactive | inactive
38 | CCOc1cc([N+](=O)[O-])c(OCC)cc1N1CCOCC1 | inactive | inactive | inactive |  | inactive | inactive | inactive | inactive | inactive | 
39 | CC(C)NCC(O)COc1cccc2[nH]ccc12 (stereo not given) | inactive |  | inactive |  | inactive | inactive | inactive | inactive | inactive | inactive
40 | c1ccc2c(c1)ccc1c3ccccc3ccc21 | inactive |  | inactive | inactive | inactive | 24.8 µM (active) | inactive | inactive | inactive | inactive
41 | C[C@@H](O)[C@H]1C(=O)N2C(C(=O)O)=C(SCCN=CN)C[C@H]12 | inactive |  | inactive | inactive | inactive | inactive | inactive |  | inactive | inactive
42 | O=C1c2ccccc2C(=O)N1CCl | inactive |  | inactive | inactive | inactive | inactive | inactive | inactive | inactive | inactive
43 | O=Cc1ccc(Cl)c(Cl)c1 | inactive |  | inactive | inactive | inactive | inactive | inactive | inactive | inactive | inactive
44 | N#Cc1ccc(C(=O)O)cc1 | inactive | inactive | inactive |  | inactive | inactive | inactive | inactive | inactive | 
45 | CC(C)CC(=O)O | inactive |  | inactive |  | inactive |  | inactive | inactive | inactive | inactive
46 | O=C(O)c1cc(Br)c(O)c(Br)c1 | inactive |  | inactive | inactive | inactive | inactive | inactive | inactive | inactive | inactive
